Laboratory results as given in PubChem BioAssay AID1578 (Sanford-Burnham Center for Chemical Genomics, 2009).
Among all 290,000 compounds or so, about 3,000 (1%) were called active. Cut-off read from the data, not from the text of the source: active = inhibition mostly above about 36% (no sharp cut-off); inactive = mostly below about 34%. The sample as a whole holds a higher share of actives than the screen did.

experiment: NOD1 signaling inhibitors, primary screen, cell-based, luminescence, uHTS (AID 1578); details: NOD1-driven NF-kB luciferase reporter cells, at 4 µM, hits give high values;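 note: HEK-293T reporter cells stimulated with the NOD1 agonist gamma-tri-DAP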

| Compound | inhibition |
| --- | --- |
| CCOC(=O)c1ccc(NC(=O)c2cc(C)nn2-c2ccccc2)cc1 | -1.2% (inactive) |
| O=C(C1CC1)N1N=C(c2ccncc2)CC1(O)C(F)(F)F (stereo unspecified) | -21.3% (inactive) |
| O=C(c1ccco1)N1CCN(Cc2nnc(-c3cccc(Br)c3)o2)CC1 | 37.7% (inactive) |
| CC(=O)N[C@@H](C)c1nc2ccccc2n1CCCN1CCN(c2nc(-c3ccc(C)cc3)cs2)CC1 | -3.9% (inactive) |
| CCOC(=O)c1ccccc1Nc1cn(C(C)=O)c2ccccc12 | -3.8% (inactive) |
| C=CCn1c(O)c(CN2CCCCC2)c(C)c(C#N)c1=O | -25.8% (inactive) |
| Cc1ccc(C2(CC(=O)O)CCOC(C)(C)C2)cc1 (stereo unspecified) | 5.4% (inactive) |
| Cc1ccc(Oc2ccc(C(=O)NCc3ccncc3)cc2)cc1 | 38.4% (active) |
| C=CCN1C(=O)C(CC(=O)O)SC1=Nc1ccc(N=Nc2ccccc2)cc1 (stereo unspecified) | -20.5% (inactive) |
| CCOc1ccc(N2C(=O)CC(/C=C3/N(C)c4ccccc4C3(C)C)C2=O)cc1 (stereo unspecified) | -9.6% (inactive) |
| CCCc1cc(-c2[nH]ncc2-c2ccc3c(c2)OCCCO3)c(O)cc1O | 17.6% (inactive) |
| COc1ccc2cc(CCNC(=O)c3cccc([N+](=O)[O-])c3)c(=O)[nH]c2c1 | 45.6% (active) |
| CC(=O)/C(C#N)=C1\NC(=O)C(Cc2cc(Cl)ccc2Cl)S1 (stereo unspecified) | 55% (active) |
| COC(=O)C1C2C=CC3(CN(c4cccc(C)c4)C(=O)C13)O2 (stereo unspecified) | -25.9% (inactive) |
| Cc1cc(/C=C2\Sc3ccccc3N2C)cc(C)[n+]1CC1CCCO1 (stereo unspecified) | 56.7% (active) |
| CCOC(=O)c1cnc(SCC(=O)Nc2ccc(N3CCOCC3)cc2)nc1N | -15% (inactive) |
| O=c1[nH]c(C2CCN(S(=O)(=O)c3ccc(C(F)(F)F)cc3)CC2)nc2c1nnn2Cc1ccccc1 | -8.3% (inactive) |
| Cc1[nH]n(-c2ncc(-c3ccc(Cl)cc3)s2)c(=O)c1C(c1ccc(Cl)cc1)C(C#N)C#N (stereo unspecified) | 67.3% (active) |
| CC(=O)N1[C@H](Cc2ccccc2)C=C[C@]1(C)C(=O)NCCN1CCOCC1 | 22.4% (inactive) |
| CCOC(=O)C1=C(C)NC(=O)NC1c1cc2c(cc1Br)OCO2 (stereo unspecified) | -20.8% (inactive) |
| O=C(Nc1ccccc1)Nc1ccc2ocnc2c1 | -32.4% (inactive) |
| CCOc1ccc(Nc2nc(NCC(=O)O)nc(N)c2[N+](=O)[O-])cc1 | 0.9% (inactive) |
| COc1cc(OC)cc(C(=O)N2CCC3(CC2)NCCc2[nH]cnc23)c1 | -20.2% (inactive) |
| Cc1ccc(S(=O)(=O)N2CCOCC2)cc1C(=O)Nc1c(C)n(C)n(-c2ccccc2)c1=O | -23.2% (inactive) |

| Compound | inhibition |
| --- | --- |
| Cc1ccc(NC(=O)c2cc3ccccc3o2)cc1S(=O)(=O)N(C)C | -60.5% (inactive) |
| COCCN1CCN(C(=O)C2CCC(=O)N(Cc3ccccc3OC)C2)CC1 (stereo unspecified) | -18.1% (inactive) |
| N=c1sccn1CC(=O)Nc1cccc(Oc2ccccc2)c1 | 16.7% (inactive) |
| CC1CN(Cc2ccccc2)c2ccccc2NC1=S (stereo unspecified) | 108% (active) |
| COc1ccc(COc2cc(-c3cccc(OC)c3)nc3ccc(NC(=O)c4cccnc4)cc23)cc1 | 78.1% (active) |
| Cc1nnn(C23C[C@@H]4C[C@@H](CC(C(=O)N5CCN(c6ccccc6)CC5)(C4)C2)C3)n1 | -7% (inactive) |
| Cc1cccc(N=c2oc3cc(O)ccc3cc2C(N)=O)c1 | 44.6% (inactive) |
| ON=C1c2cc(OCCN3CCCCC3)ccc2-c2ccc(OCCN3CCCCC3)cc21 | 0.3% (inactive) |
| COc1ccc2cc(S(=O)(=O)N3CCOCC3)ccc2c1 | -5.6% (inactive) |
| CNCCCC1Sc2ccccc2Oc2ccccc21 (stereo unspecified) | -31.7% (inactive) |
| O=C(OCC(=O)c1cccs1)c1ccccc1 | 2.3% (inactive) |
| O=C(NC12CC3CC(CC(C3)C1)C2)N1CCN(c2ccccc2)CC1 | -18% (inactive) |
| COc1ccccc1/C=C(/C(=O)OCC(N)=O)c1ccccc1 | 0.8% (inactive) |
| O=C(Cn1c(O)c(/C=C2\C=Nc3ccccc32)sc1=O)N1CCOCC1 | 12.6% (inactive) |
| CCOc1cc(/C=N/O)ccc1OCc1ccc([N+](=O)[O-])cc1 | -20.2% (inactive) |
| CC(Cl)C(=O)c1ccc2c(c1)CCN2C(=O)C1CC1 (stereo unspecified) | 43.8% (inactive) |
| CC1(C)SC(=S)N(/N=C/c2ccccc2O)C1N(O)C(=O)Nc1ccccc1 (stereo unspecified) | -1.1% (inactive) |
| CCOC(=O)c1[nH]c(C)c(C(=O)OCC)c1C | -5.4% (inactive) |
| CSc1ccc(C(=O)C2CCCN(C(=O)CN3CCOC3=O)C2)cc1 (stereo unspecified) | -29.8% (inactive) |
| CCN(CC)S(=O)(=O)c1ccc(C(=O)Nc2cccc(C)c2)cc1 | -4.2% (inactive) |
| CC(C)C[C@H](NC(=O)OC(C)(C)C)c1n[nH]c(=S)n1N | -16.1% (inactive) |
| O=c1c2ccccc2cnn1CCOc1cccc(Br)c1 | -51.9% (inactive) |
| Cc1cccc(C)c1NC(=S)NCCc1ccc(O)c(O)c1 | -28.1% (inactive) |
| COc1ccc(CN2CCNC(=O)C2CC(=O)NCCc2cnccn2)cc1C (stereo unspecified) | -22.4% (inactive) |

| Compound | inhibition |
| --- | --- |
| CS(=O)(=O)N1CCN(C(=O)COc2ccc3ccccc3c2)CC1 | 6.1% (inactive) |
| Cc1onc(-c2c(F)cccc2Cl)c1C(=O)NC1=NCCS1 | -2% (inactive) |
| CCN(CCO)Cc1cc(=O)oc2c(C)c(C)ccc12 | 8.5% (inactive) |
| O=[N+]([O-])c1cccnc1N/N=C/c1ccccc1O | -18.6% (inactive) |
| O=C(/C(=N\Nc1ccc(Br)cc1)Sc1nnnn1-c1ccccc1)c1ccccc1 | -15% (inactive) |
| Cc1ccc(S(=O)(=O)NC(=O)Nc2ccccc2)cc1 | -30.4% (inactive) |
| Clc1ccc(N/N=C/c2ccncc2)cc1Cl | -40.8% (inactive) |
| O=C(NCc1cccs1)c1cnc2ccccn2c1=O | -8.1% (inactive) |
| O=S(=O)(Nc1cccc(-c2cn3cccnc3n2)c1)c1ccccc1 | 36.4% (inactive) |
| CCN1CCCC1CNC(=O)C(=O)NC1CC1 (stereo unspecified) | 40.8% (active) |
| COc1ccc(C(=O)NC2CCCc3c2cnn3-c2cccc(C)c2C)o1 (stereo unspecified) | 0.8% (inactive) |
| CCCN(CC(=O)Nc1ccc(NC(C)=O)cc1)CC(=O)Nc1ccc(F)c(F)c1F | -20.3% (inactive) |
| C#CCN1C(=O)C(O)(CC(=O)/C=C/C=C/c2ccccc2)c2ccccc21 (stereo unspecified) | 57% (active) |
| Cn1c(SCC(=O)NCCc2ccccc2)nnc1-c1ccncc1 | -5.8% (inactive) |
| c1ccc(CCn2nnnc2C(c2cccs2)N2CCN(Cc3ccc4c(c3)OCO4)CC2)cc1 (stereo unspecified) | -12.4% (inactive) |
| C=CCn1c(CSc2ccccc2[N+](=O)[O-])n[nH]c1=S | -1.6% (inactive) |
| CC(C)N1C(=O)S/C(=C/c2ccc(Sc3nc4ccccc4[nH]3)o2)C1=O | 50.1% (inactive) |
| CC1CCN(C(=O)c2ccccc2NC(=O)c2cccc(S(=O)(=O)N3CCOCC3)c2)CC1 | -2.3% (inactive) |
| O=C(Nc1ncccc1Cl)c1ccccc1F | -31.4% (inactive) |
| O=C1c2[nH]nc(-c3ccccc3O)c2C(c2ccc(F)cc2)N1Cc1ccco1 (stereo unspecified) | 53.4% (active) |
| c1ccc(COc2cccc(CNCc3cccnc3)c2)cc1 | -20% (inactive) |
| CCN(CC)S(=O)(=O)c1ccc(N2CCOCC2)c(NC(=O)c2ccc3ccccc3c2)c1 | -17% (inactive) |
| Cc1ccc(S(=O)(=O)Nc2ccc3nc(C)sc3c2)cc1 | 32.2% (inactive) |
| N#Cc1nc(Cc2ccccc2)oc1NCc1cccnc1 | -33.9% (inactive) |

| Compound | inhibition |
| --- | --- |
| Cc1c(N)cc[n+](CC(=O)c2ccccc2)c1C | -3.9% (inactive) |
| N#CC(c1nc2ccccc2nc1N1CCCCC1)S(=O)(=O)c1ccc(Cl)cc1 (stereo unspecified) | 88.1% (active) |
| CCOc1ccc(-c2ccc(SCC)nn2)cc1 | -47.8% (inactive) |
| O=C(Nc1nc2ccc(F)cc2s1)c1cccs1 | -59.7% (inactive) |
| CC1=CC(C)(C)Nc2ccc(OC(=O)c3cccnc3)cc21 | 34.3% (inactive) |
| COc1ccc(CCNc2oc(Cc3ccccc3)nc2C#N)cc1OC | 25.6% (inactive) |
| COc1ccc(CCn2c(C)cc(C(=O)CCl)c2C)cc1OC | 59.7% (active) |
| OCCCC1CCCN(Cc2cn[nH]c2-c2ccc(F)cc2F)C1 (stereo unspecified) | 75% (active) |
| OCCN(CCO)CC(O)CN1c2ccccc2Sc2ccccc21 (stereo unspecified) | 2.7% (inactive) |
| CN(C)c1ccc(C(=O)Nc2nc3c(s2)CCCC3)cc1 | 25.6% (inactive) |
| CSCC[C@H](NC(=O)[C@H]1CC[C@H](CNC(=O)[C@@H]2CCCN2)CC1)C(=O)O | -8.2% (inactive) |
| CCOC(=O)N1CCC(NC(=S)Nc2ccc3nc(N4CCN(CC)CC4)cc(C)c3c2)CC1 | 48.8% (active) |
| COc1ccccc1Nc1nc(-c2c(C)nc3ncccn23)cs1 | 61.6% (active) |
| COc1ccc(NC(=O)c2ccc(C(=O)c3ccccc3)o2)cc1 | -21.8% (inactive) |
| CC(=O)c1c(O)ccc2c(-c3ccccc3)cc(=O)oc12 | 13.4% (inactive) |
| O=C(CCc1ccccc1)c1ccc2c(c1)OCCCO2 | -67.4% (inactive) |
| Fc1ccc(NC(=S)Nc2ccc(Cl)cc2Cl)cc1 | -28.8% (inactive) |
| COC(=O)N/N=C/c1cc(C)n(-c2ccc(F)cc2)c1C | -30% (inactive) |
| COc1ccc(S(=O)(=O)Nc2nc3ccccc3nc2Nc2ccc3c(c2)OCO3)cc1 | 7% (inactive) |
| Nn1cc(-c2ccccc2)nc1SCC(=O)NCC1CCCO1 (stereo unspecified) | -25.8% (inactive) |
| COc1ccc(N=Cc2cc(Cc3ccccc3Cl)cc([N+](=O)[O-])c2O)cc1OC | 62.4% (active) |
| CCOC(=O)c1c(C)[nH]c(C(=O)CSc2nc(C)cc(C)n2)c1C | -15.5% (inactive) |
| O=C(NCCc1ccccc1)c1cccc2c1C(=O)N(C1CCCCC1)C2 | -19.5% (inactive) |
| COc1ccc(/C=N/NC(=O)C2C(C=C(Cl)Cl)C2(C)C)c(OC)c1 (stereo unspecified) | -24.6% (inactive) |
